Shown are actives, neighbours in structure and some others; about 21% of the full set was active somewhere.
NS1 function inh – inhibitors of influenza NS1 protein function | 270,000 compounds, 0.4% hits | Potency, µM (top dose mostly 46.1 µM); calls by dose curve; note: actives are rising curves; nearly all actives have a fitted effect of over 50% in size
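Read-out: OD600 growth recovery of NS1-expressing budding yeast. Cells grown overnight at 30C in -URA glucose medium, washed, resuspended and diluted 1:100 in 2% galactose assay medium, pH 6.0. Same strain lacking NS1 served as positive control.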
Pf growth 96h – P. falciparum growth inhibition at 96 hours. P. falciparum luciferase reporter growth, 96 h. Potency, µM (titrated, usually from 28.7 µM), hits mostly inhibitors. 320,000 compounds, 6.9% hits
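Two-generation exposure (96 h) targets delayed-death phenotype. Reporter parasites carrying integrated firefly luciferase, in red cells at 2% hematocrit and 0.05% parasitemia final, kept at 37 C, 5% CO2; luminescence loss indicates inhibition.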
Shiga inhibitor – inhibitors of Shiga toxin in Vero cells | Vero cells, Shiga toxin protein synthesis inhibition reporter | 290,000 compounds, 9.2% hits | inhibition, % at 38.7 µM; in the data active = inhibition mostly above about 28%, no sharp cut-off; inactive = mostly below about 43%
CHX counter – counter-screen for Shiga toxin inhibitors: cycloheximide protein synthesis inhibition; 300,000 compounds, 12% hits; max response, %; AID 2314; cell reporter, cycloheximide protein synthesis inhibition counterscreen; in the data active = max response mostly above about 13%, no sharp cut-off; inactive = mostly below about 14%; note: read at 38.3 µM for the half of the compounds with a filed dose
Pf growth 48h – inhibits P. falciparum growth in the first generation, 48 h | P. falciparum luciferase growth in erythrocytes, 48 h | Potency, µM (series often up to 28.7 µM), most hits filed as inhibitors | 310,000 compounds, 5.9% hits
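Read-out is firefly luciferase luminescence from an integrated reporter in P. falciparum, so falling signal marks reduced parasite growth. Infected erythrocytes were at 2% hematocrit and 0.1% parasitemia (final) in Albumax-supplemented RPMI 1640.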
Giardia FBPA inh – inhibitors of Giardia lamblia fructose-1,6-bisphosphate aldolase. A8B2U2. purified Giardia FBPA. Potency, µM (doses to about 59.6 µM), usual class: inhibitors. 290,000 compounds, 0.71% hits; note: nearly all actives have a fitted effect of over 55% in size
Target sequence (A8B2U2 whole entry, looked up): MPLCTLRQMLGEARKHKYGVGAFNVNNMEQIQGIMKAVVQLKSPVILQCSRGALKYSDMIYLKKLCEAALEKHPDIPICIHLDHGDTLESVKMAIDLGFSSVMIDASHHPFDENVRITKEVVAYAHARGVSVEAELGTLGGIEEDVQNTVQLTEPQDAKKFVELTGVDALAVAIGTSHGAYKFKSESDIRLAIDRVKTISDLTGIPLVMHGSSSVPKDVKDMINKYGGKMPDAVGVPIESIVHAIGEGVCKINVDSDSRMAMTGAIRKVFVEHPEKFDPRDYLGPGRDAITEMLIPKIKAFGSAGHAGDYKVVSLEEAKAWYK
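Giardia FBPA (40 nM reagent) was preincubated 10 min at RT with compound (up to 57.5 uM final), then substrate plus GAPDH/TPI/NAD/arsenate coupling system with diaphorase/resazurin was added; resorufin fluorescence (525/598 nm) was read after 20 min.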
Numbers stand for hits; [ ] = dose if it differs, or a comment. Unless noted, calls come from the whole dose curve; as a rule, active = well fitted curve in the direction sought with a large enough effect; inconclusive = small, poorly fitted or top-dose-only effect, or another doubt; inactive = no such curve, though single readings can be large; an effect the other way counts as inactive or inconclusive.

Results for CC(=O)Nc1ccc(Oc2nc(-c3ccccn3)nc3ccccc23)cc1 ?
NS1 function inh: inactive; Pf growth 96h: 11.7µM; Shiga inhibitor: 53.8; CHX counter: 57.7; Pf growth 48h: inconclusive; Giardia FBPA inh: inactive

Results for C/C(=C\C(=O)c1ccc(Br)cc1)NNC(=O)c1ccc(O)cc1 ?
NS1 function inh: inactive; Pf growth 96h: inactive; Shiga inhibitor: 50; CHX counter: 27; Pf growth 48h: inactive; Giardia FBPA inh: inactive

Results for O=C(c1ccc(F)cc1)C(Cc1ccccc1)N1CCCCC1 (stereo unspecified) ?
NS1 function inh: inactive; Pf growth 96h: inactive; Shiga inhibitor: 69; CHX counter: 35; Pf growth 48h: inactive; Giardia FBPA inh: inactive

What do the screens show for `CS(=O)(=O)Nc1cccc(-c2cc(F)c(S(=O)(=O)N3CCN(S(=O)(=O)c4ccc5c(c4)OCCO5)CC3)cc2F)c1`?
Shiga inhibitor: inactive; CHX counter: inactive

What do the screens show for `CCN(CC)S(=O)(=O)c1ccc(N2CCOCC2)c(NC(=O)Cc2ccc(Cl)cc2)c1`?
NS1 function inh: inactive; Pf growth 96h: 11.7µM; Shiga inhibitor: inactive; CHX counter: inactive; Pf growth 48h: 11.7µM; Giardia FBPA inh: inactive

What do the screens show for `O=C(O)C[C@@H](C(=O)O)c1ccccc1[N+](=O)[O-]`?
NS1 function inh: inactive

What do the screens show for `Fc1ccc(N/N=C/c2cccnc2)c(F)c1`?
Pf growth 96h: inactive; Shiga inhibitor: 73.1; CHX counter: 31.3; Pf growth 48h: inactive; Giardia FBPA inh: inactive

How did CSCC[C@H](NC(=O)[C@H](Cc1ccc(OS(=O)(=O)O)cc1)NC(=O)[C@@H](N)CC(=O)O)C(=O)NCC(=O)N[C@@H](Cc1c[nH]c2ccccc12)C(=O)N[C@@H](CCSC)C(=O)N[C@@H](CC(=O)O)C(=O)N[C@@H](Cc1ccccc1)C(N)=O do in these assays?
Shiga inhibitor: inactive; CHX counter: inactive; Giardia FBPA inh: inactive

What do the screens show for `CCOc1cc(/C=C(\C#N)C(=O)Nc2ccc(S(N)(=O)=O)cc2)ccc1OCCN1CCOCC1`?
NS1 function inh: inactive; Pf growth 96h: inactive; Shiga inhibitor: inactive; CHX counter: inactive; Pf growth 48h: inactive; Giardia FBPA inh: inactive

What do the screens show for `c1ccc(CCc2nc(-c3cccnc3)no2)cc1`?
NS1 function inh: inactive; Pf growth 96h: inconclusive; Shiga inhibitor: 53; CHX counter: 22; Pf growth 48h: inactive; Giardia FBPA inh: inactive

How did Cc1ccc(-c2[nH]ncc2C(=O)c2cccc(F)c2)c(O)c1 do in these assays?
NS1 function inh: inactive; Pf growth 96h: inconclusive; Shiga inhibitor: inactive; CHX counter: 8.5; Pf growth 48h: inconclusive; Giardia FBPA inh: inactive

How did O=C(Cc1c(F)cccc1Cl)Nc1ccccc1N1CCCCC1 do in these assays?
NS1 function inh: inactive; Pf growth 96h: 13µM; Shiga inhibitor: inactive; CHX counter: inactive; Pf growth 48h: inactive; Giardia FBPA inh: inactive

Results for COc1cccc(/C=N/NC(=S)Nc2cccc(C(=O)O)c2)c1O ?
Pf growth 96h: inconclusive; Shiga inhibitor: inactive; CHX counter: inactive; Pf growth 48h: inactive; Giardia FBPA inh: inactive

Results for COc1ccccc1-c1cc(NCc2ccccc2)ncn1 ?
Giardia FBPA inh: inactive

How did Fc1ccc(CCNC(=S)Nc2ccc(F)cc2)cc1 do in these assays?
NS1 function inh: inactive; Pf growth 96h: inactive; Shiga inhibitor: 47; CHX counter: 36; Pf growth 48h: inactive; Giardia FBPA inh: inactive

How did CCOCCCNC(=O)c1cc(-c2ccc(Br)s2)nc2ccccc12 do in these assays?
NS1 function inh: inactive; Pf growth 96h: 10µM; Shiga inhibitor: inactive; CHX counter: inactive; Giardia FBPA inh: inactive

What do the screens show for `COc1ccc(NC(=O)N2CCc3nc(-c4ccc(OC)cc4C)c4c(c3C2)CO[C@@H](c2ccccc2)C4)cc1`?
Giardia FBPA inh: inactive[12.9 µM]

How did CC(C)C(NS(=O)(=O)c1ccc2c(c1)C(C)(C)C(=O)N2C)C(=O)NCc1ccccc1Cl (stereo unspecified) do in these assays?
NS1 function inh: inactive; Pf growth 96h: inactive; Shiga inhibitor: inactive; CHX counter: inactive; Pf growth 48h: inconclusive; Giardia FBPA inh: inactive

What do the screens show for `O=C(COC(=O)C1(c2ccccc2)CC1)NNC(=O)c1ccccc1`?
Pf growth 96h: inactive; Pf growth 48h: inactive

Results for Cc1ccc(C(=O)c2cc([N+](=O)[O-])ccc2N2CCOCC2)c(C)c1 ?
NS1 function inh: inactive; Pf growth 96h: 10.4µM; Shiga inhibitor: inactive; CHX counter: inactive; Pf growth 48h: inconclusive

Results for Cc1ccc(S(=O)(=O)N2CCCCC2)cc1NC(=O)COC(=O)C1CC2C=CC1C2 (stereo unspecified) ?
NS1 function inh: inactive; Pf growth 96h: inconclusive; Shiga inhibitor: inactive; CHX counter: inactive; Pf growth 48h: inactive; Giardia FBPA inh: inactive

Results for CCOc1ccccc1NC(=S)N1CCN(c2nc(-c3ccc(F)cc3)cs2)CC1 ?
NS1 function inh: inactive; Pf growth 96h: inactive; Shiga inhibitor: inactive; CHX counter: inactive; Pf growth 48h: inconclusive; Giardia FBPA inh: inactive

Results for CC(=O)N1CCOc2cc(S(=O)(=O)NCc3ccccc3Cl)c(Cl)cc21 ?
Pf growth 96h: inactive; Pf growth 48h: inactive

Results for Cn1cnc(NCc2ccccc2)c1[N+](=O)[O-] ?
NS1 function inh: inactive; Pf growth 96h: inactive; Shiga inhibitor: inactive; CHX counter: inactive; Pf growth 48h: inactive; Giardia FBPA inh: inactive

What do the screens show for `COc1ccc(OCC(=O)NNC(=O)c2ccccc2OCc2c(C)noc2C)cc1`?
Pf growth 96h: inactive; Pf growth 48h: inactive

How did N#CCN1CCC2(O)CCCCC2C1c1ccc2c(c1)OCO2 (stereo unspecified) do in these assays?
NS1 function inh: inactive; Pf growth 96h: inactive; Shiga inhibitor: inactive; CHX counter: inactive; Pf growth 48h: inconclusive; Giardia FBPA inh: inactive

How did O=C(NCCc1ccncc1)Nc1ccccc1Cl do in these assays?
NS1 function inh: inactive; Pf growth 96h: inconclusive; Shiga inhibitor: inactive; CHX counter: inactive; Pf growth 48h: inactive; Giardia FBPA inh: inactive

How did CC(=O)N1CCC2(CCN(Cc3nccs3)CC2)CC1 do in these assays?
Giardia FBPA inh: inactive

Results for COC(=O)c1ccc2c(=O)n(Cc3ccco3)c(SCC(=O)Nc3ccccc3Cl)nc2c1 ?
NS1 function inh: inactive; Pf growth 96h: inconclusive; Shiga inhibitor: inactive; CHX counter: inactive; Pf growth 48h: inactive; Giardia FBPA inh: inactive

Results for O=C(N/N=C/c1ccc(OC(=O)c2ccc(Br)cc2)cc1)c1ccncc1 ?
NS1 function inh: inactive; Pf growth 96h: inactive; Shiga inhibitor: inactive; CHX counter: inactive; Pf growth 48h: inconclusive; Giardia FBPA inh: inactive

What do the screens show for `Cc1ccc(NC(=O)c2c(C(F)(F)F)nn(C)c2SCc2cccc(C(F)(F)F)c2)cc1C`?
NS1 function inh: inactive; Pf growth 96h: inconclusive; Shiga inhibitor: 51; CHX counter: 20; Pf growth 48h: inconclusive; Giardia FBPA inh: inactive

Bioassay records from PubChem BioAssay.
